# Screening data (PubChem)
# The list is not random: actives were taken first. Their share in the collection is about 3.5%.
# MITF primary: inhibitors of human MITF; O75030; AlphaScreen MITF homodimerization, bead proximity signal; inhibition, % at 2.6 µM; 0.91% of 650,000 active; AID 1259374; in the data active means inhibition above about 50%;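 further: 0% = vehicle wells with protein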
# Target sequence (O75030 whole entry, looked up): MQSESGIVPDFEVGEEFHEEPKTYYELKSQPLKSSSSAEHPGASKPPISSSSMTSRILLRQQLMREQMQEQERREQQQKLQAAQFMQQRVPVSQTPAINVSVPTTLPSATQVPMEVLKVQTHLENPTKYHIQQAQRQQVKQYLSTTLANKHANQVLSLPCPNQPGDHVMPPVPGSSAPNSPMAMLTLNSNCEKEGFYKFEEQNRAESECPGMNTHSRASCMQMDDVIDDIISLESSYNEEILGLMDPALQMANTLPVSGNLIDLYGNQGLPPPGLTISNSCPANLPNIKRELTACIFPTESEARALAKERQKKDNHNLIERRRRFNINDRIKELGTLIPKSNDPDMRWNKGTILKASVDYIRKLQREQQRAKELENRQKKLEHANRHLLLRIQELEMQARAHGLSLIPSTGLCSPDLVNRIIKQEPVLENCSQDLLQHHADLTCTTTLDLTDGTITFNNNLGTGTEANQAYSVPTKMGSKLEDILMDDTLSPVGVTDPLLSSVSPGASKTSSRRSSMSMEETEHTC
# FBW7 activator: activators of human E3 ligase FBW7; AID 1259310; normalized activity (activation), % at 26.1 µM; 0.13% of 650,000 active; AlphaScreen FBW7–phospho-cyclin E peptide binding, activator screen; Q969H0; in the data active means normalized activity above about 1.9%;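 further: purified mutant Fbw7 with reduced substrate affinity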
# TEAD-YAP inh: TEAD-YAP interaction inhibition; inhibition, % at 9.12 µM; HEK-TIYL cells, TEAD-Gal4/YAP UAS-luciferase luminescence; AID 1259422; 1.4% of 640,000 active; in the data active means inhibition above about 32%;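 further: 0% = median of test compound wells and 100% = reference inhibitor wells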
# GPR151 ag: activators of human GPR151 | Q8TDV0 | PathHunter beta-arrestin GPR151 cells, luminescence | activation, % at 11.2 µM | 1% of 650,000 active | AID 1508602; in the data active means activation above about 4.9%;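 further: 0% = median of compound wells and 100% = cells with positive control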
# * marks the source's active call; other numbers are inactive results.
SMILES,MITF primary,FBW7 activator,TEAD-YAP inh,GPR151 ag
CCOc1ccc(NC(=O)CNC(=O)C2CCCCC2)cc1,5.6,-0.1,-1.2,1.7
COc1ccc(/C=C/c2nn3c(Cn4cnc5ccccc54)nnc3s2)cc1,7.2,0.2,38.5*,2.9
CNC(=O)c1cc(F)ccc1Nc1cc(Nc2ccc(NC(C)=O)cc2)ncc1C(F)(F)F,0.1,0.0,38.1*,-0.2
CCOc1ccc(CC(=O)N2CCOCC2)cc1,-13.0,-0.1,-1.5,0.9
COC(=O)c1c(C(=O)c2ccc(F)cc2)[nH]c2ccccc12,0.3,0.0,50.2*,0.2
COc1cccc(CC2(CO)CCN(C3CCN(Cc4ccccc4)CC3)CC2)c1,-17.2,0.1,13.0,1.2
CCCN1C(=O)c2ccc(C(=O)Nc3ccc(C(=O)O)cc3)cc2C1=O,18.0,0.0,53.1*,-0.6
Cc1ccc(Nc2nnc(SCC(=O)N3CC(=O)Nc4ccccc43)s2)cc1C,8.5,0.0,-3.1,2.3
O=C1NN(c2ccc(F)c(Cl)c2)C(=O)/C1=C\c1ccc(Br)cc1,18.8,0.7,6.8,-0.5
O=C(CSc1nnnn1-c1ccccc1)Nc1ccc(O)cc1,-16.7,0.0,9.9,-0.9
O=[N+]([O-])c1ccc(/C=N/Nc2ccccn2)o1,18.8,-0.3,5.7,0.0
O=C(O)CCSc1ccc(C(=O)O)cc1[N+](=O)[O-],8.7,-0.1,-1.2,2.0
Cc1cccc(CC2CC(=O)N(c3ccc(F)cc3)C2=O)c1 (configuration not stated),-0.1,-0.2,9.5,0.9
COc1cc2cc(C#N)c(SCC(=O)Nc3cc(C)on3)nc2cc1OC,31.1,2.4*,-9.8,-1.4
O=C(/C=C/c1cccc([N+](=O)[O-])c1)Oc1ccc(Br)cc1Br,5.5,0.0,0.3,1.0
CC(=O)Nc1ccc2oc(-c3cccc(C)c3)nc2c1,-11.5,-0.1,62.4*,-8.1
CC(=O)CC(=O)Nc1cc([N+](=O)[O-])ccc1C,5.5,0.0,-6.4,-0.1
O=C(Nc1ncc(Cc2ccccc2Cl)s1)c1cccc2ccccc12,-14.9,-0.1,35.2*,-0.6
CNC(=O)/C(C#N)=C/c1c(Oc2ccccc2C)nc2c(C)cccn2c1=O,5.7,0.0,46.6*,1.1
COc1cccc(C(=O)Nc2ccc(N3CCN(C(=O)C(C)C)CC3)cc2)c1,-7.2,0.1,45.9*,0.6
CS(=O)(=O)c1cc(-c2ccnc(Nc3ccc(-n4cnc(-c5ccccn5)n4)cc3)n2)cc(N2CCOCC2)c1,-15.8,0.4,89.0*,-1.6
N#C/C(=C(/O)c1ccco1)c1ccccn1,-11.2,-0.2,-14.2,-1.8
CC[n+]1c(C)sc2ccc(C)cc21,0.8,0.0,14.9,1.2
COc1ccc(CN2CCN(Cc3ccccc3Br)CC2)cc1OC,48.7,0.0,-1.2,-0.3
Cc1cccc(CN2CCN3C(=O)[C@H](CO)N(C)C(=O)[C@H]3C2)c1,-4.1,0.1,-13.7,-0.8
SMILES,MITF primary,FBW7 activator,TEAD-YAP inh,GPR151 ag
Cc1cccc(CNC(=O)C2CC23CCN(C(=O)c2cc(-c4ccccc4)no2)CC3)n1 (configuration not stated),2.5,0.2,8.7,2.7
CC1(C)Cc2ccccc2-c2nnc(SCc3ccncc3)n21,1.3,-0.1,-2.7,0.2
CC(=O)NC(c1ccc(Cl)cc1)c1ccc2cccnc2c1O (configuration not stated),19.0,-1.7,89.8*,1.9
CCCOC(=O)c1c(NC(=O)/C=C/C(=O)O)sc2c1CCCC2,5.4,0.0,37.2*,-0.8
CCN1Cc2cccc(CNc3cc(OC)cc(OC)c3)c2C1,-5.5,-0.3,8.6,0.8
c1ccc(Nc2nc(NCC3CCCO3)c3ccccc3n2)cc1 (configuration not stated),2.2,-0.2,46.4*,0.5
Cc1csc(NC(=O)c2cccc(F)c2F)n1,10.5,0.1,-33.0,-5.6
CS(=O)(=O)N1CCN(Cc2ccccc2[N+](=O)[O-])CC1,10.7,0.6,13.1,0.9
O=C1CCCN1CCCNc1nc(NCCN2CCOCC2)c2ncn(-c3ccsc3)c2n1,16.2,0.1,43.0*,-0.4
CC1CCC(C(=O)NC(Cc2c[nH]c3ccccc23)C(=O)Nc2cccnc2)CC1 (configuration not stated),8.9,0.1,57.7*,-0.1
CCOC(=O)N1CCc2c(sc(NC(=O)/C=C/c3ccc([N+](=O)[O-])cc3)c2C#N)C1,0.8,-0.1,28.9,1.2
COC(=O)CN(C)C(=O)NCC12CC3CC(CC(C3)C1)C2,-0.6,0.0,4.3,-0.7
O=C(c1ccc(F)cc1)N1CCN(C(=O)c2cccc(Cl)c2)CC1,10.8,0.9,2.3,0.5
CCOc1ccc(S(=O)(=O)N2c3ccccc3CC2C)cc1 (configuration not stated),3.7,0.0,52.4*,0.7
CCN(c1ccccc1)S(=O)(=O)c1ccc(NC(=O)Nc2ccccc2)cc1,2.7,0.2,17.8,-0.3
CCOC(=O)c1c(C)[nH]c(C2=NNC(=NC3CC3)SC2)c1C,4.5,0.3,78.1*,0.5
C=CCNC(=O)c1c(-c2ccccc2)nc2cc(C)ccn12,17.0,1.9*,14.1,-0.8
CN1CCCCC1C(=O)NCc1nc(N2CCCC2)c2cc(Cl)ccc2n1 (configuration not stated),5.6,-0.1,11.2,-0.2
Cn1c(Sc2ccc([N+](=O)[O-])c(C(=O)O)c2)nnc1-c1ccccc1,-0.6,-0.1,0.4,-0.6
COc1cccc(CN(C)CCc2ccccn2)c1OC,41.0,0.0,-2.1,-0.8
O=C(CN1Cc2ccccc2OC(c2ccccc2F)C1)N(CCO)CCO (configuration not stated),-1.8,0.1,-7.2,0.2
COc1ccc(-n2c(C)c(C(C)=O)c3cc(OC(=O)c4ccc(C)cc4)ccc32)cc1,-5.0,1.2,47.6*,-0.4
Nc1cc(N=Cc2c(O)[nH]c(=S)[nH]c2=O)ccc1O,91.7*,-1.0,5.5,2.4
COc1ccc(OC)c(NC(=O)CNC(=O)c2nn(-c3ccc(OC)c(Cl)c3)c(=O)c3ccccc23)c1,2.2,-0.1,35.6*,0.6
COc1ccc(O)c(/C=N/NC(=O)c2ccc(NC(=O)c3ccccc3Cl)cc2)c1,0.6,0.0,34.1*,2.2
CCOC(=O)CCCN1C(=O)S/C(=C/c2ccc(OC)cc2)C1=S,8.7,0.7,47.2*,-1.0
O=C(O)C1Nc2c(Cl)cc(Cl)c(Cl)c2C2C=CCC12 (configuration not stated),57.7*,0.8,8.6,-0.6
Cc1oc2cc(OCC(=O)O)ccc2c(=O)c1-c1ccc(Br)cc1,-3.3,-0.1,-1.7,0.7
COc1ccc(OC)c(NC(=O)CNC(=O)c2nn(-c3ccc(OC)c(OC)c3)c(=O)c3ccccc23)c1,-9.9,-0.1,39.4*,0.1
CCOc1ccc(S(=O)(=O)Nc2ccc3oc(C)c(C(=O)OCCOC)c3c2)cc1,2.8,0.1,57.3*,-0.8
